Where “and” joins values, the source holds several entries; their conditions need not be identical. Identical values can stand only once. Inconclusive results are not listed. Calls of active or inactive are those of the source. Calls come from the whole dose curve; as a rule, active = well fitted activation curve with a large enough effect; inconclusive = small, poorly fitted or top-dose-only effect; inactive = no such curve, though single readings can be large or run the other way.
Potency is the fitted concentration of half-maximal effect.

Sequence of Cellular tumor antigen p53 (Homo sapiens) (P04637 whole entry, looked up): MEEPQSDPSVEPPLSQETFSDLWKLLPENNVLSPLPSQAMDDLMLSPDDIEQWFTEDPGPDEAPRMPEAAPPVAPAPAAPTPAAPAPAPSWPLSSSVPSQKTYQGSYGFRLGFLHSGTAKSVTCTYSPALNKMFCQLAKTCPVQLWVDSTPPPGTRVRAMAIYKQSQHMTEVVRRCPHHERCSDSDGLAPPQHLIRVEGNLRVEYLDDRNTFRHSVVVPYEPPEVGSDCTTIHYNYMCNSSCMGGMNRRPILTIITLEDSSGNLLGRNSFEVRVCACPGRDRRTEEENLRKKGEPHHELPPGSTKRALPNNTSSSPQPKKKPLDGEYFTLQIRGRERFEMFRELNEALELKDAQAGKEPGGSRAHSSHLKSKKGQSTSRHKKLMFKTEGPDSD

The target in the assay is Cellular tumor antigen p53 (Homo sapiens) (UniProt P04637). Description: Primary qHTS for small molecule compounds that upregulate eGFP-tagged delta133p53alpha (in N-terminal) cells. (AID 2060322).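 For activation: series mostly up to about 56 µM; 0% = DMSO vehicle and 100% = reference activator.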 Note: nearly all actives have a fitted effect of over 75% in size. Particulars: NCI-H358 eGFP-delta133p53alpha fluorescence, 24 h; activation: hits give high values. In short, it runs like this:
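NCI-H358 cells pre-induced 24 h with 10 ng/ml doxycycline to express N-terminal eGFP-delta133p53alpha, then dosed 24 h at 37C without doxycycline; fixed, Hoechst-stained, GFP intensity by laser scanning cytometry, normalized to DMSO (0%) and 57.5 uM 5-azacytidine (100%).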
On the technique in general: qHTS replaces the single test concentration by a dilution series.
For `Cc1cc(=O)n(-c2ccccc2)n1C`, the activation was -16.7% (inactive).

`CC(C)(O)[C@H]1CC[C@@](C)([C@H]2[C@@H](O)C[C@@]3(C)[C@@H]4C[C@H](O[C@@H]5O[C@H](CO)[C@@H](O)[C@H](O)[C@@H]5O)[C@H]5C(C)(C)[C@@H](O[C@@H]6OC[C@@H](O)[C@H](O)[C@@H]6O)CC[C@@]56C[C@@]46CC[C@]23C)O1`: the activation was 10.3% (inactive).

Take `CCOC(=O)N1CCN([N+]([O-])=NOc2ccc([N+](=O)[O-])cc2C#N)CC1`: the activation is 12.2% (inactive).

In the case of `C=CC[C@@H]1C=C(C)C[C@H](C)C[C@H](OC)[C@H]2O[C@@](O)(C(=O)C(=O)N3CCCC[C@H]3C(=O)O[C@H](C(C)=C[C@@H]3CC[C@H](O)[C@H](OC)C3)[C@@H](C)[C@@H](O)CC1=O)[C@@H](C)C[C@@H]2OC`, the activation is 23.1% (inactive).

In the case of `Nc1ccc(S(=O)(=O)NC(=O)c2ccccc2)cc1`, the activation is 5.08% (inactive).

Consider `C[C@@H]1C[C@H]2[C@@H]3C[C@H](F)C4=CC(=O)C(Cl)=C[C@]4(C)[C@@]3(F)[C@@H](O)C[C@]2(C)[C@@]1(O)C(=O)CO`, for which the activation was -14.1% (inactive).

`O=C1OCCN1/N=C/c1ccc([N+](=O)[O-])o1`: the activation was -3.35% (inactive).

Turning to `COc1ccc(C2C(=O)c3ccccc3C2=O)cc1`, the activation was -15.9% (inactive).

`COc1ccccc1OC(=O)Oc1ccccc1OC`: the activation was 6.69% (inactive).

Consider `FC(F)(F)C(F)(F)C(F)(F)C(F)(F)C(F)(F)C(F)(F)C(F)(F)C(F)(F)Br`, for which the activation is -14.1% (inactive).

Consider `CCCCCN(CCCOC)C(=O)C(CCC(=O)O)NC(=O)c1ccc(Cl)c(Cl)c1` (stereo not given), for which the activation was -18.6% (inactive).

As to `O=S(=O)(NCCNCC=Cc1ccc(Br)cc1)c1cccc2cnccc12`, the activation was -19.7% (inactive).

As to `CC[C@@H]([C@H](C)O)n1ncn(-c2ccc(N3CCN(c4ccc(OC[C@@H]5CO[C@@](Cn6cncn6)(c6ccc(F)cc6F)C5)cc4)CC3)cc2)c1=O`, the activation was 22.6% (inactive).

Turning to `CN1C(=O)c2ccccc2C1=O`, the activation is 7.53% (inactive).

Turning to `CCN1CCN(C(=O)N[C@H](C(=O)N[C@@H]2C(=O)N3C(C(=O)O)=C(CSc4nnnn4C)CS[C@@H]23)c2ccc(O)cc2)C(=O)C1=O`, the activation was 19.4% (inactive).

Take `O=C(O)c1ccccc1OP(=O)(O)O`: the activation was -6.21% (inactive).

On to `CO/N=C(\C(=O)O)c1csc(NC(=O)CCl)n1`, for which the activation is -17.5% (inactive).

Take `Cc1nc2n(c(=O)c1CCN1CCC(c3noc4cc(F)ccc34)CC1)CCCC2`: the activation is 2.45% (inactive) and 8.37% (inactive).

Take `Nc1cccc2c(N)cccc12`: the Potency was 28.2 µM (active).

Regarding `O=C1CC(c2ccc(Cl)cc2)CC(=O)N1`, the activation was -11.9% (inactive).

As for `N#CC(=C(N)Sc1ccc(N)cc1)c1ccccc1C(F)(F)F`, the activation is 19.5% (inactive).

Consider `CC(=O)O[C@]1(C(C)=O)CC[C@@H]2[C@@H]3C[C@H](C)C4=CC(=O)CC[C@]4(C)[C@H]3CC[C@@]21C`, for which the activation is 17.1% (inactive).

`CN(C)CCC[C@@]1(c2ccc(F)cc2)OCc2cc(C#N)ccc21`: the activation was 15.3% (inactive).

Take `CCc1c(C(=O)Nc2cc(S(=O)(=O)N(CC)CC)ccc2O)[nH]c(C)c1C(C)=O`: the activation is -38% (inactive).

Turning to `O=C(c1cc(O)c(O)c(O)c1)c1ccc(O)c(O)c1O`, the activation was 23.2% (inactive).

Turning to `CC(=O)N[C@@H](CCC(N)=O)C(=O)O`, the activation was -8.37% (inactive).

Consider `NC(=O)NC1NC(=O)NC1=O` (stereo not given), for which the activation was -17.5% (inactive).

`CC(=O)N1CCN(c2ccc(O)cc2)CC1`: the activation was -15.3% (inactive).

On to `CC(=O)Nc1ncc([N+](=O)[O-])s1`, for which the activation was -1.69% (inactive).

On to `CS(=O)(=O)c1ccc([C@@H](O)[C@@H](CO)NC(=O)C(Cl)Cl)cc1`, for which the activation is 15.3% (inactive) and 17.8% (inactive).

Take `CC(=O)Nc1ccc(C(=O)O)cc1`: the activation is 26.6% (inactive).

`CN(C)CCn1nnnc1SCC1=C(C(=O)O)N2C(=O)[C@@H](NC(=O)Cc3csc(N)n3)[C@H]2SC1`: the activation was -0.565% (inactive).

As for `C[C@@H](O)[C@H]1C(=O)N2C(C(=O)OCOC(=O)C(C)(C)C)=C(SC3CN(C4=NCCS4)C3)[C@H](C)[C@H]12`, the activation is -12.3% (inactive).

Take `O=C(O)c1ccc(-c2cc3cccnc3c(-c3ccc4nonc4c3)n2)cc1`: the activation was 3.89% (inactive).

Take `C[C@H](CCC(=O)O)[C@H]1CC[C@H]2[C@@H]3[C@H](O)C[C@@H]4C[C@H](O)CC[C@]4(C)[C@@H]3CC[C@]12C`: the activation is -19.5% (inactive).

As for `NC(=O)N1c2ccccc2CC(=O)c2ccccc21`, the activation is 19.2% (inactive) and 34.6% (inactive).

As for `Cc1ccc(O)c([C@H](CCN(C(C)C)C(C)C)c2ccccc2)c1`, the activation was 10.7% (inactive).

Consider `CN(C)[C@@H]1C(=O)C(C(N)=O)=C(O)[C@@]2(O)C(=O)C3=C(O)c4c(O)cccc4C[C@H]3C[C@@H]12`, for which the Potency is 17.4 µM (active).

Take `C[C@H]1[C@H](NC(=O)C(=NOC(C)(C)C(=O)O)c2csc(N)n2)C(=O)N1S(=O)(=O)O`: the activation is -31.5% (inactive).

`O=C1[C@H]2CCCC[C@H]2C(=O)N1CCCCN1CCN(c2nsc3ccccc23)CC1`: the activation is 10.7% (inactive).
